ssDAF-12 act = S. stercoralis DAF-12 nuclear receptor activators, primary screen, cell-based, luminescence, HEK293, GRIP1 co-expression, lit1-tk-luc; HEK293 ssDAF-12/GRIP1 lit1-tk-luc reporter; % of 3 µM dafachronic acid response; activation, % at 6.8 µM; actives 1% (n = 370,000); AID 652126, 2013;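 active = activation above the mean over all tested compounds plus 3 SD, cut at about 0.9% in these data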
hgDAF-12 ag = H. glycines DAF-12 receptor agonists, primary screen, cell-based, luminescence, HEK293, GAL4 fusion, UAS-luciferase; Nuclear hormone receptor DAF-12 (Heterodera glycines), GAL4 fusion; HEK293 GAL4-hgDAF12 UAS-luciferase reporter, agonist luminescence; normalized to butyrate control; activation, % at 6.8 µM; actives 1.8% (n = 370,000); AID 687014, 2013;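 active = activation above a cutoff set at the mean of all screened compounds plus 3 SD, cut at about 10% in these data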
hcDAF-12 act = H. contortus DAF-12 nuclear receptor activators, primary screen, cell-based, luminescence, HEK293, lit1-tk-luc reporter. HEK293 hcDAF-12 lit1-tk-luc reporter; 0% DMSO, 100% Δ7-dafachronic acid. AID 652067, 2013. activation, % at 6.8 µM. actives 1.4% (n = 370,000);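 active = activation above the mean of all tested compounds plus 3 SD, cut at about 5.5% in these data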
DAX1 inh-1 = DAX1 (NR0B1) inhibitors, primary screen, cell-based, HEK293, Gal4-DAX1, luciferase luminescence. actives 0.99% (n = 340,000). inhibition, % at 6.75 µM. Nuclear receptor subfamily 0 group B member 1 (Homo sapiens), P51843. HEK293 Gal4-DAX1 luciferase reporter;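 active = inhibition above the mean over all tested compounds plus 3 SD, cut at about 4.2% in these data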;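 note: inhibition shows as a rise in luminescence from relieved DAX1 repression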
Target sequence (P51843 207-470 limits assumed): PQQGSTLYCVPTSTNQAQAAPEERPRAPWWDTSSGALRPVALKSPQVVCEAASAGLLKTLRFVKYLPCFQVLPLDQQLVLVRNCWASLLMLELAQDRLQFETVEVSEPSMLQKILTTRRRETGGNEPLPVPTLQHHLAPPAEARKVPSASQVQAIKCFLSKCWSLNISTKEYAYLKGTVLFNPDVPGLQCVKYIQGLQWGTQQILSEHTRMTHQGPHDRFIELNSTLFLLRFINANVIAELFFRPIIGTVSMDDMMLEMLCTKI
DAX1 inh-2 = DAX1 (NR0B1) inhibitors on StAR promoter, primary screen, cell-based, luminescence, SF-1 (NR5A1), full-length DAX-1; HEK293T StAR-luciferase reporter, SF-1/DAX-1 repression relief; inhibition, % at 6.8 µM; actives 1.1% (n = 370,000);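 active = inhibition above the mean over all tested compounds plus 3 SD, cut at about 3.6% in these data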;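 note: higher inhibition means more luminescence from relief of DAX-1 repression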
SMARCA2 activ = SMARCA2 (BRM) function activators, primary screen, cell-based, luminescence, high throughput. MG213 cells, MMTV-luciferase reporter, dexamethasone, overnight. activation, % at 9.1 µM. actives 1% (n = 370,000). AID 652017, 2013; in the data active = activation above about 7.8%
SMARCA2 conf = SMARCA2 (BRM) function activators, confirmation, cell-based, luminescence, triplicate. shares compounds with SMARCA2 activ. MG213 cells, MMTV-luciferase with dexamethasone, overnight; MG213 cells expressing E1A, Rb sequestered; DMSO wells 0%, reference activator 100%. activation, % at 9.1 µM. actives 30% (n = 3,500). AID 652260, 2013;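 active = activation above its plate's cutoff, the mean activation of tested wells plus 3 SD, cut at about 7.9% in these data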
VP16 Luc act = GAL4-VP16 luciferase reporter activation, counter-screen for SMARCA2 (BRM) activator project, cell-based, pG5luc, luminescence, high throughput. shares compounds with SMARCA2 activ. HEK293 GAL4-VP16 pG5luc reporter; scaled: DMSO wells 0%, SAHA wells 100%. activation, % at 9.1 µM. actives 41% (n = 3,500). AID 686939, 2013;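 active = activation above the solvent-only control well mean plus 3 SD, averaged across control plates, cut at about 5.2% in these data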
A number is an active result; . = inactive; / = no result shown. Shown are actives, neighbours in structure and some others; about 4.8% of the full set was active somewhere.

SMILES	ssDAF-12 act	hgDAF-12 ag	hcDAF-12 act	DAX1 inh-1	DAX1 inh-2	SMARCA2 activ	SMARCA2 conf	VP16 Luc act
CCC(C(=O)NNC(=O)c1cnccn1)c1ccccc1 (configuration not stated)	.	.	.	.	.	8.1	.	.
CCOC(=O)c1c(NC(=S)N2CCN(C)CC2)sc(C)c1-c1ccccc1	.	.	.	.	.	.	/	/
CC(CCc1ccccc1)NC(=O)CN1CCN(c2ccccc2)CC1 (configuration not stated)	.	.	.	.	.	8.7	.	.
COc1ccc(C(=O)N2C(=S)NC(=O)/C2=C\c2ccc(C)cc2)cc1	.	12.0	.	.	.	12.7	.	.
CCN(CC)CCCNC(=O)CNC(=O)c1nn(-c2ccc(OC)c(OC)c2)c(=O)c2ccccc12	.	.	.	.	.	.	/	/
CC1(C)Cc2cccc(OCC(=O)NCCOc3ccccc3)c2O1	.	.	.	.	.	.	/	/
Cn1nnnc1SCc1csc(Nc2ccccc2)n1	.	.	.	.	.	.	/	/
COCCN1CCN(c2c(C)c(C)nc3cc(-c4cccc(OC)c4)nn23)CC1	.	.	.	.	.	11	9.7	.
COC(=O)c1cc(S(=O)(=O)N2CCCC2=O)c(Cl)cc1Cl	.	.	.	.	.	8.0	.	.
COc1cccc(CN(C)C(=O)c2ccc3c(=O)n4c(nc3c2)CCC4)c1	.	.	.	.	.	.	/	/
N#Cc1c(Nc2ccccc2Cl)s[nH]c1=O	.	.	.	.	.	8.8	.	.
COc1ccc(NC(=O)CSc2c3c(nc4cc(Cl)ccc24)CCCC3)cc1OC	.	.	.	.	.	9.4	.	.
N#Cc1cccnc1N1CCN(C(=O)c2cccc3c2C(=O)c2ccc(-c4ccc(Cl)c(C(F)(F)F)c4)cc2S3(=O)=O)CC1	/	/	/	.	/	/	/	/
CCn1nnnc1-c1ccc(OC)c(S(=O)(=O)Nc2ccc(C)c(C)c2)c1	.	.	.	.	.	.	/	/
CC1CCCC(C)N1CCCNC(=O)CN1C(=O)c2cccnc2Oc2ccc(Cl)cc21 (configuration not stated)	.	.	.	.	.	8.9	.	.
O=C(Nc1nnc(-c2cccnc2)s1)c1cccs1	.	.	.	.	.	.	/	/
CC(C)c1nnc(NC(=O)COc2ccc3ccccc3c2)s1	.	.	.	.	.	.	/	/
CCN(CC)CCNC(=O)c1ccc(NCN2C(=O)NC(c3ccccc3)(c3ccccc3)C2=O)cc1	.	.	.	/	.	8.0	.	.
Cc1ccc(NC(=S)Nc2cc(C)on2)cc1	.	.	.	/	.	8.6	.	13
Cc1ccc(/C=C/C(=O)NC2CCCCCCC2)o1	.	.	.	.	.	8.0	20	.
Cc1ccc(Oc2ccc(Cl)cc2N)cc1	.	.	.	.	.	.	/	/
O=C1NC(=O)C2(C=C(c3ccccc3)C(O)(c3ccccc3)C2)N1 (configuration not stated)	.	.	.	.	.	8.2	.	.
CCCn1nnc(NC(=O)c2sc3ccccc3c2Cl)n1	.	.	.	.	.	.	/	/
COCC(C)NC(=O)c1noc2c1CCc1cc(OC)ccc1-2 (configuration not stated)	.	.	.	.	.	9.7	.	11.1
CCCn1nnc(NC(=O)c2ccccc2Br)n1	.	.	.	.	.	.	/	/
SMILES	ssDAF-12 act	hgDAF-12 ag	hcDAF-12 act	DAX1 inh-1	DAX1 inh-2	SMARCA2 activ	SMARCA2 conf	VP16 Luc act
Cc1nc2ccccc2c(=O)n1NC(=O)/C=C/c1ccc(Br)cc1	.	.	.	.	.	.	/	/
Cc1cc(NS(=O)(=O)c2ccc(NC(=O)CSc3nnc(-c4ccc(Cl)cc4)n3Cc3ccco3)cc2)nc(C)n1	.	.	.	/	.	9.5	.	.
CN(/N=C/c1cccnc1)c1cnn(-c2ccc(F)c(Cl)c2)c(=O)c1Cl	.	.	.	.	.	.	/	/
Cc1ccc(Cn2c(C)cc3c(c2=O)C(c2cccs2)C(C#N)=C(N)O3)cc1 (configuration not stated)	.	.	.	.	.	.	/	/
O=C(Nc1ccccc1Cl)c1ccccc1	.	.	.	.	.	8.8	.	5.6
CN1Cc2nnn(CC3CCCCC3)c2-c2ccccc2S1(=O)=O	.	.	.	/	.	8.2	.	.
CC(=O)Nc1ccc(OCC(O)CNC2CCCC2)cc1 (configuration not stated)	.	.	.	.	.	.	/	/
O=C(CSc1nnc(NC(=O)c2ccccc2)s1)NCc1ccco1	.	.	.	.	.	.	/	/
COc1ccc(C(=O)OCC(N)=O)cc1[N+](=O)[O-]	.	.	.	.	.	11	.	.
CN(C)c1ccc(N=Nc2ccccc2C(=O)OCC(=O)NC2CCCC2)cc1	.	.	.	.	.	.	/	/
CCc1nn(CC(=O)N2CCN(c3ccc(OC)cc3)CC2)c(=O)c2cc3occc3n12	.	.	.	.	.	8.4	.	.
COC(=O)C1CN(C(=O)COc2ccc(C)cc2)c2ccccc2O1 (configuration not stated)	.	.	.	.	.	.	/	/
O=P(Cc1cccc[n+]1[O-])(c1ccccc1)c1ccccc1	.	.	.	.	.	.	/	/
COCCNc1nc2cc(-c3ccc(C)cc3)sc2c(=O)n1C	1.0	12	.	/	3.8	9.0	8.8	14
CCOC(=O)Cn1nc(NC(=O)c2ccc(C(=O)OC)cc2)cc1C	.	.	.	.	.	11	9.4	.
COc1cccc(/C=C2\Oc3cc(OC(=O)N4CCOCC4)ccc3C2=O)c1	.	.	.	.	.	.	/	/
O=C(O)COc1ccc(NC(=O)c2ccco2)cc1	.	.	.	.	.	.	/	/
O=C(Nc1ccc2c(c1)OCCO2)C(c1ccc(C(F)(F)F)cc1)n1c(=O)c(-c2cc3ccccc3[nH]2)nc2ccccc21 (configuration not stated)	.	.	.	/	.	.	/	/
CNC(=O)c1ncoc1-c1ccc(Cl)cc1	.	.	.	.	.	8.1	.	.
COC(=O)CNC(=O)COC(=O)c1ccc(Cl)nc1	.	.	.	.	.	8.8	.	.

Bioassay records as filed in PubChem BioAssay.
